# From the supplement of paper PMC3414501
# Structures can show the parent of a compound that is named as a salt.
# Test system: S. cerevisiae BY4741 (wild-type), vegetative growth in YPD; in the data active = 2 or more and inactive = the rest
# Assay: growth sensitivity score (doubling time z-score vs DMSO controls); higher = slower growth, strongly negative scores also mark growth inhibition (complete suppression), active = hit call of the paper
# How it was run: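 Optical density of Saccharomyces cerevisiae cultures in microtiter plates was followed every 15 min for 24 hours after seeding at an OD600 of 0.065. Eight solvent-only wells were run per experiment. Growth sensitivity scores were found by subtracting the solvent-only mean from the compound mean and dividing by the solvent-only standard deviation.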
row,Compound,growth sensitivity score
1,"COc1cc(C)c(Cc2cnc(N)nc2N)cc1OC [Ormetoprim] (stock concentration (mM, diluted 1:100): 10)",-1.06 (inactive)
2,"CCn1cc(C(=O)O)c(=O)c2cc(F)c(N3CCN(C)CC3)cc21 [Pefloxacin mesylate] (stock concentration (mM, diluted 1:100): 7.9)",-1.1 (inactive)
3,"CN1CCN(C2=Nc3ccccc3Oc3ccc(Cl)cc32)CC1 [Loxapine succinate] (stock concentration (mM, diluted 1:100): 11)",1.9 (inactive)
4,"COc1ccc(-c2oc3c(CC=C(C)C)c(O[C@@H]4O[C@H](CO)[C@@H](O)[C@H](O)[C@H]4O)cc(O)c3c(=O)c2O[C@@H]2O[C@@H](C)[C@H](O)[C@@H](O)[C@H]2O)cc1 [Icariin] (stock concentration (mM, diluted 1:100): 10)",-1.71 (inactive)
5,"CN(CCCN1c2ccccc2CCc2ccccc21)CC(=O)c1ccc(Cl)cc1 [Lofepramine] (stock concentration (mM, diluted 1:100): 10)",3.15 (active)
6,"CNNCc1ccc(C(=O)NC(C)C)cc1 [Procarbazine hydrochloride] (stock concentration (mM, diluted 1:100): 8.6)",0.69 (inactive)
7,"CCc1nn(CCCN2CCN(c3cccc(Cl)c3)CC2)c(=O)n1CCOc1ccccc1 [Nefazodone] (stock concentration (mM, diluted 1:100): 9.3)",9.68 (active)
8,"CC(=O)CCCCn1c(=O)c2c(ncn2C)n(C)c1=O [Pentoxifylline] (stock concentration (mM, diluted 1:100): 10)",-0.51 (inactive)
9,"CN1CCN(C2=Nc3cc(F)ccc3Cc3ccccc32)CC1 [Fluperlapine] (stock concentration (mM, diluted 1:100): 10)",0.57 (inactive)
10,"CN(C)CCc1c[nH]c2ccc(Cn3cncn3)cc12 [Rizatriptan benzoate] (stock concentration (mM, diluted 1:100): 10)",-0.18 (inactive)
11,"N[C@@H](C(=O)N[C@@H]1C(=O)N2C(C(=O)O)=C(CSc3cn[nH]n3)CS[C@H]12)c1ccc(O)cc1 [Seapuron] (stock concentration (mM, diluted 1:100): 8.6)",-0.6 (inactive)
12,"CN1CCN(c2nc3cc(C(F)(F)F)ccc3n3cccc23)CC1 (stock concentration (mM, diluted 1:100): 10)",351 (active)
13,"CCC(C)n1ncn(-c2ccc(N3CCN(c4ccc(OCC5COC(Cn6cncn6)(c6ccc(Cl)cc6Cl)O5)cc4)CC3)cc2)c1=O (configuration not stated) [Itraconazole] (stock concentration (mM, diluted 1:100): 10.1)",10.9 (active)
14,"C=C1/C(=C\C=C2/CCC[C@]3(C)[C@@H]([C@H](C)/C=C/[C@@H](O)C4CC4)CC[C@@H]23)C[C@@H](O)C[C@@H]1O [Calcipotriol] (stock concentration (mM, diluted 1:100): 10.1)",-0.31 (inactive)
15,"COCc1c(C(C)C)nc(C(C)C)c(/C=C/[C@@H](O)C[C@@H](O)CC(=O)O)c1-c1ccc(F)cc1 [Cerivastatin] (stock concentration (mM, diluted 1:100): 10)",28.6 (active)
16,"CCc1oc2ccccc2c1C(=O)c1cc(Br)c(O)c(Br)c1 [Benzbromarone] (stock concentration (mM, diluted 1:100): 10)",72.3 (active)
17,"Cc1ccnc2c1NC(=O)c1cccnc1N2C1CC1 [Viramune] (stock concentration (mM, diluted 1:100): 10)",-1.29 (inactive)
18,"CCN1CCC[C@H]1CNC(=O)c1c(O)c(Cl)cc(Cl)c1OC [Raclopride] (stock concentration (mM, diluted 1:100): 10)",0.66 (inactive)
19,"CC(C)(O)c1ccccc1CC[C@@H](SCC1(CC(=O)O)CC1)c1cccc(/C=C/c2ccc3ccc(Cl)cc3n2)c1 [Montelukast] (stock concentration (mM, diluted 1:100): 9.6)",-1.05 (inactive)
20,"O=C1Nc2ccc(Cl)cc2[C@@](C#CC2CC2)(C(F)(F)F)O1 [Efavirenz] (stock concentration (mM, diluted 1:100): 10.1)",40.5 (active)
21,"O=C1[C@H](CC[C@H](O)c2ccc(F)cc2)[C@@H](c2ccc(O)cc2)N1c1ccc(F)cc1 [Ezetimibe] (stock concentration (mM, diluted 1:100): 10)",-0.7 (inactive)
22,"O=C1c2c(O)cc(O)cc2OC(c2ccc(O)c(O)c2)C1O (configuration not stated) [Taxifolin] (stock concentration (mM, diluted 1:100): 10.1)",-1.02 (inactive)
23,"Nc1nc(Cl)nc2c1ncn2[C@@H]1O[C@H](CO)[C@@H](O)[C@H]1O [2-Chloroadenosine] (stock concentration (mM, diluted 1:100): 10)",-1.07 (inactive)
24,"Cc1nc2ccccn2c(=O)c1CCN1CCC(C(=O)c2ccc(F)cc2)CC1 [Pirenperone] (stock concentration (mM, diluted 1:100): 10)",-0.59 (inactive)
25,"COc1ccccc1N1CCN(CC(O)COc2cccc3ccccc23)CC1 (configuration not stated) [Naftopidil] (stock concentration (mM, diluted 1:100): 10)",7.62 (active)
26,"Nc1nc2ccc(Cl)cc2c2nc(-c3ccco3)nn12 (stock concentration (mM, diluted 1:100): 10)",5.26 (active)
27,"CN1CC(=O)N2[C@H](c3ccc4c(c3)OCO4)c3[nH]c4ccccc4c3C[C@@H]2C1=O [Tadalafil] (stock concentration (mM, diluted 1:100): 10)",-1.71 (inactive)
